Data taken from the supplement of paper PMC6555819.

These sequences were tested on RXRa DBDmut IVT, anti-RXR (DBD mutation: RXRa K156A/R161A, NR concentration 90 nM) (assay: PBM binding z-score (relative to random genomic background probes); higher = stronger binding; sequences stand for … in GC…GCGATTGACAGCGTAGAATGAAGG).
Outline: (§1)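 Probes were double-stranded and carried 34-nt variable regions with direct-repeat seeds, single-nucleotide variants, half-site ablations and random human genomic background sequences, printed on custom Agilent 4×180K protein-binding microarrays. Arrays were incubated 1 h with ligand-free nuclear receptor dimers in PBS pH 7.4, 2% milk, 0.02% Triton X-100, 1 mM DTT, 0.2 mg/mL BSA and 0.4 mg/ml salmon testes DNA. Antibodies against each partner (one per run) detected binding, and scanned fluorescence was regression-normalized. Binding z-scores use the random background probes as reference.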

Q: For CTCGAAAGGTCGTGCTCAGGTGAGTATCCCAAAC, which PBM binding z-score is on record?
A: 2.02

Q: CCTATTAGTTGACCATAAGCGCAACCGAAGCTCG was tested. Which PBM binding z-score did it give?
A: 0.856

Q: TCGATTAGTTGATTAGGGCAACCGAAACAGCGGA was tested. Which PBM binding z-score did it give?
A: 0.535

Q: How did the PBM binding z-score turn out when TCTTGTAGATCAAGCAAGTTAAGAAAGCCTGAGT was run?
A: 0.582

Q: For TCGAGTAGGTTAGTCAGGGCATTCAGCCAACATA, which PBM binding z-score is on record?
A: 0.358

Q: CGTCCAAGGTCAATGCTAAGTCAGTGAAAGCATT was tested. Which PBM binding z-score did it give?
A: 3.39

Q: How did the PBM binding z-score turn out when ATCTCTAGGTAAGACTCAGTTCATTGAAGAACGC was run?
A: 1.31

Q: With CTACCAAGGTGAACAAGGTCGTTGACTACTATTC as the sequence, how does the PBM binding z-score read?
A: 1.6

Q: How did the PBM binding z-score turn out when ATCTCTAGGTAAACTTCAGTGAAAGATCGATAGA was run?
A: 0.168

Q: ACTAGTTGGTCTGCTGAGGTCACACACAATTCGG was tested. Which PBM binding z-score did it give?
A: 1.37

Q: For AATACAGGGACACTAGGCCAGAGTAGGTACGAAT, which PBM binding z-score is on record?
A: 0.0578

Q: How did the PBM binding z-score turn out when CCTCGGAGGACAGAATGTCAGAGCTGTCCGCTTT was run?
A: -0.282

Q: How did the PBM binding z-score turn out when CAAATTAGGTCACAGAGGTCAAAGTCCGTGCGTA was run?
A: 3.72

Q: With CTCGAAAGGTCGGTTGAGCTGAGTATACGGATAA as the sequence, how does the PBM binding z-score read?
A: 0.709

Q: For TCTATTAGCTGAAGGGCAACCGACGAGTCCGTTT, which PBM binding z-score is on record?
A: 0.755

Q: With TCGAGTAGGTTACTCGGGGCATTCAGCCAACATA as the sequence, how does the PBM binding z-score read?
A: 0.42

Q: CCTGCTCGGTCATGGTCAGCTAATCTACAGTATG was tested. Which PBM binding z-score did it give?
A: 0.361

Q: How did the PBM binding z-score turn out when AGTCAAAGTTCAGGCCGAGGTAACGTAAAGCACG was run?
A: 3.1

Q: GATACAGCGTCAGCTAGAGGCCAGAGTATGGAAA was tested. Which PBM binding z-score did it give?
A: -0.648

Q: For ATATGTAGGTTACATCCGGGTCATTCCGGCTATG, which PBM binding z-score is on record?
A: 1.21

Q: With TCATATAGGTAACGGTGAAAGTCGAACGATATGA as the sequence, how does the PBM binding z-score read?
A: 0.399

Q: For CCTACTCGGCCATCAGGTCATTGATATCAACGTT, which PBM binding z-score is on record?
A: 1.21

Q: Which PBM binding z-score does the source give for AGAACGAGGGCAATGAGTTGGTAGCACGGGTGGC here?
A: 1.47

Q: For TCATATAGGAAAAAGGTGAAAGTCGGTGTGGTAA, which PBM binding z-score is on record?
A: 1.88

Q: Which PBM binding z-score does the source give for GCCGCTAGGTCAGGTTGGTCAGCTAACGGGTACG here?
A: 0.508

Q: With CAAACTAGGTCACAGAGCTCAAAGTCCGTGCGTA as the sequence, how does the PBM binding z-score read?
A: 1.38

Q: For TTTATTAGTTGAAGGGCAACCGACGAGTCCGTTT, which PBM binding z-score is on record?
A: 0.859

Q: With CCTACTGGTCCATTCAGAGGTCATTGATCATATG as the sequence, how does the PBM binding z-score read?
A: 1.73

Q: How did the PBM binding z-score turn out when TCATATAGGTAAAGAGGTGAAAGTCCGTAAGTTA was run?
A: 1.73

Q: Which PBM binding z-score does the source give for ATCTCTAGGTAAAGTTCAGTGCAAGATCGATAGA here?
A: 1.39

Q: For TTACCAAGGTGAAGGGCGTTGATCCCTCTGTAGA, which PBM binding z-score is on record?
A: -0.371

Q: CTCGAAAGGTCGGTTGAGGTGAGTATCCGGATAA was tested. Which PBM binding z-score did it give?
A: 0.858

Q: For GGAACGAGGGCATTCGAGTAGATAGCATGGCGAT, which PBM binding z-score is on record?
A: 3.24

Q: With ACTTACCGGTCAACGAGGTTATAGCACGCGTATA as the sequence, how does the PBM binding z-score read?
A: 1.25

Q: With ACTAGTTGGTCAGATGAGGTCACACACAATTCGG as the sequence, how does the PBM binding z-score read?
A: 1.44

Q: With AAAGACAGGTGAGTGAAGGTAACTCAGCTGGACG as the sequence, how does the PBM binding z-score read?
A: -0.545

Q: Which PBM binding z-score does the source give for AGTCAAAGTTCATCTAGGTGACGTAAGATATGCT here?
A: 4.62

Q: For CCTGCTAGGTCATGGTCAGCTAATCTACAGTATG, which PBM binding z-score is on record?
A: 1.9

Q: With ATATGTAGGTTATTGGGTCATTCAGTTTGCGCAT as the sequence, how does the PBM binding z-score read?
A: 1.61

Q: For TCTTGTAGATCAACAGGAGCTTAAGAAAGATCGA, which PBM binding z-score is on record?
A: -0.0794

The sequences below were run on RXRa homodimer (NR concentration 180 nM) in the same assay as above.
Outline: as §1

Q: For CTCGAAAGGTCGTGCTCAGGTGAGTATCCCAAAC, which PBM binding z-score is on record?
A: 4.66

Q: How did the PBM binding z-score turn out when CCTATTAGTTGACCATAAGCGCAACCGAAGCTCG was run?
A: 0.371

Q: With TCGATTAGTTGATTAGGGCAACCGAAACAGCGGA as the sequence, how does the PBM binding z-score read?
A: 0.0192

Q: For TCTTGTAGATCAAGCAAGTTAAGAAAGCCTGAGT, which PBM binding z-score is on record?
A: -0.066

Q: Which PBM binding z-score does the source give for TCGAGTAGGTTAGTCAGGGCATTCAGCCAACATA here?
A: -0.156

Q: CGTCCAAGGTCAATGCTAAGTCAGTGAAAGCATT was tested. Which PBM binding z-score did it give?
A: 4.48

Q: For ATCTCTAGGTAAGACTCAGTTCATTGAAGAACGC, which PBM binding z-score is on record?
A: 0.538

Q: How did the PBM binding z-score turn out when CTACCAAGGTGAACAAGGTCGTTGACTACTATTC was run?
A: 2.34

Q: For ATCTCTAGGTAAACTTCAGTGAAAGATCGATAGA, which PBM binding z-score is on record?
A: 0.222

Q: How did the PBM binding z-score turn out when ACTAGTTGGTCTGCTGAGGTCACACACAATTCGG was run?
A: 3.45

Q: Which PBM binding z-score does the source give for AATACAGGGACACTAGGCCAGAGTAGGTACGAAT here?
A: -0.151

Q: With CCTCGGAGGACAGAATGTCAGAGCTGTCCGCTTT as the sequence, how does the PBM binding z-score read?
A: -0.66

Q: For CAAATTAGGTCACAGAGGTCAAAGTCCGTGCGTA, which PBM binding z-score is on record?
A: 7.43

Q: How did the PBM binding z-score turn out when CTCGAAAGGTCGGTTGAGCTGAGTATACGGATAA was run?
A: 1.74

Q: TCTATTAGCTGAAGGGCAACCGACGAGTCCGTTT was tested. Which PBM binding z-score did it give?
A: 0.365

Q: For TCGAGTAGGTTACTCGGGGCATTCAGCCAACATA, which PBM binding z-score is on record?
A: 0.372

Q: CCTGCTCGGTCATGGTCAGCTAATCTACAGTATG was tested. Which PBM binding z-score did it give?
A: 0.252

Q: How did the PBM binding z-score turn out when AGTCAAAGTTCAGGCCGAGGTAACGTAAAGCACG was run?
A: 2.85

Q: With GATACAGCGTCAGCTAGAGGCCAGAGTATGGAAA as the sequence, how does the PBM binding z-score read?
A: -0.444

Q: ATATGTAGGTTACATCCGGGTCATTCCGGCTATG was tested. Which PBM binding z-score did it give?
A: 2.92

Q: With TCATATAGGTAACGGTGAAAGTCGAACGATATGA as the sequence, how does the PBM binding z-score read?
A: 0.79

Q: For CCTACTCGGCCATCAGGTCATTGATATCAACGTT, which PBM binding z-score is on record?
A: 1.33

Q: AGAACGAGGGCAATGAGTTGGTAGCACGGGTGGC was tested. Which PBM binding z-score did it give?
A: 0.619

Q: For TCATATAGGAAAAAGGTGAAAGTCGGTGTGGTAA, which PBM binding z-score is on record?
A: 1.5

Q: GCCGCTAGGTCAGGTTGGTCAGCTAACGGGTACG was tested. Which PBM binding z-score did it give?
A: 1.1

Q: For CAAACTAGGTCACAGAGCTCAAAGTCCGTGCGTA, which PBM binding z-score is on record?
A: 3.73

Q: For TTTATTAGTTGAAGGGCAACCGACGAGTCCGTTT, which PBM binding z-score is on record?
A: 0.628

Q: With CCTACTGGTCCATTCAGAGGTCATTGATCATATG as the sequence, how does the PBM binding z-score read?
A: 3.92

Q: Which PBM binding z-score does the source give for TCATATAGGTAAAGAGGTGAAAGTCCGTAAGTTA here?
A: 2.04

Q: Which PBM binding z-score does the source give for ATCTCTAGGTAAAGTTCAGTGCAAGATCGATAGA here?
A: 1.4

Q: With TTACCAAGGTGAAGGGCGTTGATCCCTCTGTAGA as the sequence, how does the PBM binding z-score read?
A: 0.755

Q: Which PBM binding z-score does the source give for CTCGAAAGGTCGGTTGAGGTGAGTATCCGGATAA here?
A: 2.31

Q: With GGAACGAGGGCATTCGAGTAGATAGCATGGCGAT as the sequence, how does the PBM binding z-score read?
A: 0.859

Q: Which PBM binding z-score does the source give for ACTTACCGGTCAACGAGGTTATAGCACGCGTATA here?
A: 2.27

Q: For ACTAGTTGGTCAGATGAGGTCACACACAATTCGG, which PBM binding z-score is on record?
A: 4.3

Q: With AAAGACAGGTGAGTGAAGGTAACTCAGCTGGACG as the sequence, how does the PBM binding z-score read?
A: 0.374

Q: With AGTCAAAGTTCATCTAGGTGACGTAAGATATGCT as the sequence, how does the PBM binding z-score read?
A: 4.44

Q: How did the PBM binding z-score turn out when CCTGCTAGGTCATGGTCAGCTAATCTACAGTATG was run?
A: 2.92

Q: How did the PBM binding z-score turn out when ATATGTAGGTTATTGGGTCATTCAGTTTGCGCAT was run?
A: 2.89

Q: Which PBM binding z-score does the source give for TCTTGTAGATCAACAGGAGCTTAAGAAAGATCGA here?
A: -0.154
